Results: the supplement of paper PMC10849652
Targets with a hit are over-represented here; the source holds about 7,900 in all. About 0.6% of all pairs of compound and target were hits. Unmarked numbers belong to inactive results.

Key:
Assay in all cases: log2 fold change, soluble protein after heating vs DMSO (PISA); higher = thermal stabilisation; K562 cells, 10 uM, 30 min; active = over 0.2 and 3.5 SD of the protein, either way, in both replicates (recomputed)
[1] = compound: CC1=C(C=C(C=C1)NC(=O)C2=CC(=CC=C2)C(C)(C)C#N)NC3=CC4=C(C=C3)N=CN(C4=O)C
In short: (§1)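 Aliquots of K562 cells (2×10^6 cells/mL) treated with 10 μM compound for 30 min were heated for 3 min over 48°C-58°C. After pooling and extraction in PBS with 0.5% NP-40 at 4°C, soluble protein from a 21,000xg, 90 min spin was quantified by TMTpro 16plex LC-MS/MS with channel sums equalised. Thermal stability is expressed against control samples, from duplicates, as a log2 fold change.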

[2] = compound: CC1=C(C=C(C=C1)NC(=O)C2=CC(=CC=C2)N(C)C)NC(=O)C3=CC=C(C=C3)O
In short: as §1

[3] = compound: CC1=CC=C(C=C1)SC2=C3C=C(SC3=CN=C2)C(=O)N
In short: as §1

[4] = compound: CC1=NC(=CC=C1)C2=C(N=C(N2)C(C)(C)C)C3=CC4=NC=CN=C4C=C3
In short: as §1

Nexturastat A = compound: CCCCN(Cc1ccc(C(=O)NO)cc1)C(=O)Nc1ccccc1 [Nexturastat A]
In short: as §1

vemurafenib = compound: CCCS(=O)(=O)Nc1ccc(F)c(C(=O)c2c[nH]c3ncc(-c4ccc(Cl)cc4)cc23)c1F [vemurafenib]
In short: as §1

[5] = compound: CCCS(=O)(=O)Nc1ccc(F)c(C(=O)c2c[nH]c3ncc(Cl)cc23)c1F
In short: as §1

[6] = compound: CCCc1cc(C)[nH]c(=O)c1CNC(=O)c1cc(-c2ccnc(N3CCN(C)CC3)c2)cc2c1cnn2C(C)C
In short: as §1

givinostat = compound: CCN(CC)Cc1ccc2cc(COC(=O)Nc3ccc(C(=O)NO)cc3)ccc2c1 [givinostat]
In short: as §1

barasertib = compound: CCN(CCCOc1ccc2c(Nc3cc(CC(=O)Nc4cccc(F)c4)[nH]n3)ncnc2c1)CCOP(=O)(O)O [barasertib]
In short: as §1

[7] = compound: CC[C@@H]1C(=O)N(C)c2cnc(Nc3ccc(C(=O)NC4CCN(C)CC4)cc3OC)nc2N1C1CCCC1
In short: as §1

volasertib = compound: CC[C@@H]1C(=O)N(C)c2cnc(Nc3ccc(C(=O)N[C@H]4CC[C@H](N5CCN(CC6CC6)CC5)CC4)cc3OC)nc2N1C(C)C [volasertib]
In short: as §1

[8] = compound: CC[C@H](C)N1C=C(C2=C(C=C(C=C21)C3=CN=C(C=C3)N4CCNCC4)C(=O)NCC5=C(C=C(NC5=O)C)C)C
In short: as §1

epoxomicin = compound: CC[C@H](C)[C@@H](C(=O)N[C@@H]([C@@H](C)O)C(=O)N[C@@H](CC(C)C)C(=O)[C@]1(CO1)C)NC(=O)[C@H]([C@@H](C)CC)N(C)C(=O)C [epoxomicin]
In short: as §1

[9] = compound: CCn1c(C(=O)N(C2CC2)C2CC2)cc2c3c(ncn3C)c(Nc3cc(C)n(C)n3)nc21
In short: as §1

[10] = compound: CCn1cc(-c2ccnc3[nH]c(-c4cccc(CN(C)C)c4)cc23)c(-c2ccc(NC(=O)N(C)C)cc2)n1
In short: as §1

[11] = compound: CN(C)CC(=O)Nc1ccc2[nH]c(=O)c3ccccc3c2c1
In short: as §1

rosiglitazone = compound: CN(CCOC1=CC=C(C=C1)C[C@H]2C(=O)NC(=O)S2)C3=CC=CC=N3 (racemic) [rosiglitazone]
In short: as §1

[12] = compound: CN1C2=C(C3=C1C(=O)N(N=C3)CC4=CC(=CC=C4)N)SC(=C2)S(=O)C
In short: as §1

[13] = compound: CN1CCC(CNc2ccc3ncc(-c4cccc(OC(F)(F)F)c4)n3n2)CC1
In short: as §1

Sequence of UniProt Q12888 (Q12888 whole entry, looked up): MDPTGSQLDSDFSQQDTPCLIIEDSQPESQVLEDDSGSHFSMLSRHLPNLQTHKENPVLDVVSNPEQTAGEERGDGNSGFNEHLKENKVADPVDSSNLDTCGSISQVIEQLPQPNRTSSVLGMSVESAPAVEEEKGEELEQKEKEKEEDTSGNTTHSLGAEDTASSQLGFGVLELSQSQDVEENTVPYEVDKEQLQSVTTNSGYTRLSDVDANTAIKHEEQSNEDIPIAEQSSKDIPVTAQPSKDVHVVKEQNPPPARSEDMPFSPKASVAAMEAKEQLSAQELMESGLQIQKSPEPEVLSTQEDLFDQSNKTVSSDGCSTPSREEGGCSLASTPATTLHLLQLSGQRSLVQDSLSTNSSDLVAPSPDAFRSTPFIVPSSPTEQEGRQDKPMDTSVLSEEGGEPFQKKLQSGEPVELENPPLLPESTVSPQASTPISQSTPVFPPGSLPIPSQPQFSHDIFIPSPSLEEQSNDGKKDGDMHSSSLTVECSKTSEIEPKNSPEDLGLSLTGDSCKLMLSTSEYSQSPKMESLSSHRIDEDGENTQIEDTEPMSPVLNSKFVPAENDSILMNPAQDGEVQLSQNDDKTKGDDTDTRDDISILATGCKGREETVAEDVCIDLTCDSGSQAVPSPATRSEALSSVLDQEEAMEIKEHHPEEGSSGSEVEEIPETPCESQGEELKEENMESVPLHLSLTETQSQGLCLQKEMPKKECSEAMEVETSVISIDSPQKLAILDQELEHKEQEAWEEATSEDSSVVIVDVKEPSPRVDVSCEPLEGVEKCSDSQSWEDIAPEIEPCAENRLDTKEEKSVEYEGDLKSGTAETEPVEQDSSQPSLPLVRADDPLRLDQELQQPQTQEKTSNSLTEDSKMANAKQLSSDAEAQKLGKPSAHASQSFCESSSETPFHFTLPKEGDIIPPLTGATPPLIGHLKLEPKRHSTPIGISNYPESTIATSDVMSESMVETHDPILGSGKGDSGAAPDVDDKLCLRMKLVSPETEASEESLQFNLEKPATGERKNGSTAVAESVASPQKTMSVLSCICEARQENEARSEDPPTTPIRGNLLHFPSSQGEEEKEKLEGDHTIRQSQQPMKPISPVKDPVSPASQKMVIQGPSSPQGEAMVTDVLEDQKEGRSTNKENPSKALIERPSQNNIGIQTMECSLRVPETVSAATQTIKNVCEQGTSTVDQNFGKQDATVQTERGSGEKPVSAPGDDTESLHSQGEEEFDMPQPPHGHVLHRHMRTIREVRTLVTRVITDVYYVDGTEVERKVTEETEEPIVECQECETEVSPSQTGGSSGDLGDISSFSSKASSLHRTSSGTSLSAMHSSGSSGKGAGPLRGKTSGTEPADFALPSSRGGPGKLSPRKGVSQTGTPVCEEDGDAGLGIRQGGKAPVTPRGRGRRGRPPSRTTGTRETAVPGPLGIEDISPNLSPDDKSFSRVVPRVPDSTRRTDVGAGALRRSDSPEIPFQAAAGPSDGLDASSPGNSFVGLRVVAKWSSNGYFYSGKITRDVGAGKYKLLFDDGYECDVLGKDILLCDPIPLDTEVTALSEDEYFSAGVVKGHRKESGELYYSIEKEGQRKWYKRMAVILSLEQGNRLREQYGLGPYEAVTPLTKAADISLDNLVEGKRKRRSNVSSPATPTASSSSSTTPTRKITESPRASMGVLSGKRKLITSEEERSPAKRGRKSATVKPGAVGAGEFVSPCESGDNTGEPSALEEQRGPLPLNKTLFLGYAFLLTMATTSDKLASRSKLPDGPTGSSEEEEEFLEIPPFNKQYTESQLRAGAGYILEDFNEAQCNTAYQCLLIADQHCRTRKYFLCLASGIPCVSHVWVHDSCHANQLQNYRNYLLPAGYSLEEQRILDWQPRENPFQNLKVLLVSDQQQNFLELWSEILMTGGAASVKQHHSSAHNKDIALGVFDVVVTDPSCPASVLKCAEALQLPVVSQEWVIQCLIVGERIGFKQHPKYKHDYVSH
Sequence of UniProt O15213 (O15213 whole entry, looked up): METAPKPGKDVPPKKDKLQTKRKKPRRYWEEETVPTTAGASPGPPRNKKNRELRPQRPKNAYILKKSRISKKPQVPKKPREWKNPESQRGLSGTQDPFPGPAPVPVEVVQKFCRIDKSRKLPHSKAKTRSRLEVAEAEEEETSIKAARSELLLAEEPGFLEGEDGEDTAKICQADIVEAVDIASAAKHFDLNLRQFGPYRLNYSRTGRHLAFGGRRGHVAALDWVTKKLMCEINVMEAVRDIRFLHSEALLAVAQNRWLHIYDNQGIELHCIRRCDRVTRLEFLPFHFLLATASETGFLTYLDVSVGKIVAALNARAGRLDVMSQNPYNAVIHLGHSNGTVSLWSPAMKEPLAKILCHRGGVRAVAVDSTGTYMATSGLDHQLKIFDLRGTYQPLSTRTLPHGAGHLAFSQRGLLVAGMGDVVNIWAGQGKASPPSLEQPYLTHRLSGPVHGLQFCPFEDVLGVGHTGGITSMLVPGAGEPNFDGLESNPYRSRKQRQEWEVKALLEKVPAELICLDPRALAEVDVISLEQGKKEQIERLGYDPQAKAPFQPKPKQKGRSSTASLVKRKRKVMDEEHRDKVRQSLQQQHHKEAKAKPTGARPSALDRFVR
Sequence of UniProt Q14157 (Q14157 whole entry, looked up): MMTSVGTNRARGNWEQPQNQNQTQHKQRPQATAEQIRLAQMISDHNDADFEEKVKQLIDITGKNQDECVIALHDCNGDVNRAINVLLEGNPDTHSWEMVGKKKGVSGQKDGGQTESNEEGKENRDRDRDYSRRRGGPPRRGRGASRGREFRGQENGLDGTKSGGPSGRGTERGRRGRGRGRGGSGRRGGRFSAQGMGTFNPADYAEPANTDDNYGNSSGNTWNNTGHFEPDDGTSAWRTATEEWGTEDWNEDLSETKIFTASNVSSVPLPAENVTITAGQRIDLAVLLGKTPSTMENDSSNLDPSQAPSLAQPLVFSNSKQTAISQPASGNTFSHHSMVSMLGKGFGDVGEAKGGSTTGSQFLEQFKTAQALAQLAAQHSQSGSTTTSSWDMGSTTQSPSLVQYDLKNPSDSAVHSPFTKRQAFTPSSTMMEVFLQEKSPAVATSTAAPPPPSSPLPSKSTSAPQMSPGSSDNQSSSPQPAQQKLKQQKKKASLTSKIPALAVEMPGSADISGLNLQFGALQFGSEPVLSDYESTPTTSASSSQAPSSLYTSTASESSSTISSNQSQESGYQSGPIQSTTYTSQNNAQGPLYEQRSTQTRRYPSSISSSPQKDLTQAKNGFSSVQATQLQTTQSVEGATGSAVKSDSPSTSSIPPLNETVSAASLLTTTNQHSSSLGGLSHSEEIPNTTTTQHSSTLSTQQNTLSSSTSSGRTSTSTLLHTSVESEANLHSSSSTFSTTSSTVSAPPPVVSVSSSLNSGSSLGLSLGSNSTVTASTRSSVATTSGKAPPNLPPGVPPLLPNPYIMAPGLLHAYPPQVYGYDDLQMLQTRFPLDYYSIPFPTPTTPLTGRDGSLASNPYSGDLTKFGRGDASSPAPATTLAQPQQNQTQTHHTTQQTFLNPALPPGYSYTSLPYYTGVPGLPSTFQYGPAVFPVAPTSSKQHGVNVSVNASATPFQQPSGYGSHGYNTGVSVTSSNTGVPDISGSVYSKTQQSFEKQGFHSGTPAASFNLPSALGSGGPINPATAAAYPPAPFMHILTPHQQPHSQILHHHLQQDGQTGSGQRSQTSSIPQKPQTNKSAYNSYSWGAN
Sequence of UniProt Q9UEU0 (Q9UEU0 whole entry, looked up): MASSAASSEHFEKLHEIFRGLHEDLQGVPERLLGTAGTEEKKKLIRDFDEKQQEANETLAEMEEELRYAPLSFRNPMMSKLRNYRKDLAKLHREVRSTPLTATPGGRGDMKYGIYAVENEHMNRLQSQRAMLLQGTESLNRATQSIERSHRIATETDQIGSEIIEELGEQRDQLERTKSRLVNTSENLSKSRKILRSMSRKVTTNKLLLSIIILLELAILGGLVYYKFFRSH
Sequence of UniProt Q53S58 (Q53S58 whole entry, looked up): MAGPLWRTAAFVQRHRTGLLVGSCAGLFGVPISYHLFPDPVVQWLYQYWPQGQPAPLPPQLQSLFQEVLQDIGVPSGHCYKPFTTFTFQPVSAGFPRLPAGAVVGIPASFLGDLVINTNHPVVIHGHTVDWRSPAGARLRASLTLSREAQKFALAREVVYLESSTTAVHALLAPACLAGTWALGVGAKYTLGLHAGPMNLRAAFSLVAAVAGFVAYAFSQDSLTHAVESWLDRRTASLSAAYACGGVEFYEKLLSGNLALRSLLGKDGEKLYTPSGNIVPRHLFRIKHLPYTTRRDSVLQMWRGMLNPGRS
Sequence of UniProt O95801 (O95801 whole entry, looked up): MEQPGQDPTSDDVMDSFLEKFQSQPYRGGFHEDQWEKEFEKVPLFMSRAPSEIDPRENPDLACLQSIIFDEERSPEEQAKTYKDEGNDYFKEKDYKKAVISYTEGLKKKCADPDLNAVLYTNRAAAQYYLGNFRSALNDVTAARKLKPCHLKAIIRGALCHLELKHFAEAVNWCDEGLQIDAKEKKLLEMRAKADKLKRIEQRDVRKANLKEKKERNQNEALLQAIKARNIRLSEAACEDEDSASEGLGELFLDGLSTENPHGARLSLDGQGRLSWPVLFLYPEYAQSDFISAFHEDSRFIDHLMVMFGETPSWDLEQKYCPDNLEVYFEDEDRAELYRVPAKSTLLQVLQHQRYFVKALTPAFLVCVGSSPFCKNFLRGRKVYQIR
Sequence of UniProt Q969T4 (Q969T4 whole entry, looked up): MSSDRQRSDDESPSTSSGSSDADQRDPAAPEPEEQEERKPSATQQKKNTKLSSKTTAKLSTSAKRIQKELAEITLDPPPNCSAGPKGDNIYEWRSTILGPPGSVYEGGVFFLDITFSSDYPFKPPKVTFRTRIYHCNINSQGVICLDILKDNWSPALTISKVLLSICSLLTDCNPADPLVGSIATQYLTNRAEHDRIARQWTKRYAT

Target	log2 fold change [1]	log2 fold change [2]	log2 fold change [3]	log2 fold change [4]	log2 fold change (Nexturastat A)	log2 fold change (vemurafenib)	log2 fold change [5]	log2 fold change [6]	log2 fold change (givinostat)	log2 fold change (barasertib)	log2 fold change [7]	log2 fold change (volasertib)	log2 fold change [8]	log2 fold change (epoxomicin)	log2 fold change [9]	log2 fold change [10]	log2 fold change [11]	log2 fold change (rosiglitazone)	log2 fold change [12]	log2 fold change [13]
VPS39 (UniProt Q96JC1)	0.049	-0.015	0.011	0.031	0.014	0.041	0.059	-0.029	0.019	0.053	-0.206	-0.354 (active)	0.054	-0.017	-0.033	-0.091	0.022	0.044	0.008	-0.187
TYW1 (UniProt Q9NV66)	0.027	-0.017	0.023	0.074	-0.08	0.025	0.084	0.069	-0.025	0.045	-0.02	-0.341 (active)	0.052	0.03	-0.009	-0.002	0.031	0.036	0.014	0.088
TMEM177 (UniProt Q53S58)	0.043	0.045	-0.008	0.048	-0.092	0.05	0.05	-0.038	0.005	-0.019	-0.092	0.051	0.047	-0.052	0.002	0.048	0.219	0.035	-0.103	-0.075
WASHC2A (UniProt Q641Q2)	-0.053	-0.012	-0.039	-0.014	0.004	-0.041	-0.005	0.085	0.004	0.032	-0.058	-0.15	0.026	0.022	0.018	0.052	-0.046	-0.004	0.037	-0.18
UBE2E3 (UniProt Q969T4)	0.028	-0.059	0.053	0.08	-0.098	-0.013	0.08	0.022	0.116	0.013	-0.124	-0.377 (active)	-0.008	-0.052	0.051	-0.11	0.022	0.059	-0.005	-0.24
WDR46 (UniProt O15213)	0.039	-0.021	-0.001	-0.102	0.216	-0.135	-0.026	0.136	-0.05	-0.064	0.195	0.073	-0.085	-0.417	0.008	0.288	-0.2	-0.077	0.311	0.389
TMEM63B (UniProt Q5T3F8)	0.095	0.014	0.006	0.004	0.051	0.009	-0.011	-0.044	0.014	-0.038	-0.001	0.071	-0.019	0.039	0.041	0.011	-0.052	-0.052	0.042	-0.073
USP24 (UniProt Q9UPU5)	0.114	-0.026	0	0.012	-0.047	0	0.052	-0.042	0.011	-0.053	-0.04	-0.1	-0.047	0.073	-0.072	-0.062	0.055	-0.025	-0.123	0.137
TP53BP1 isoform 2 (UniProt Q12888)	-0.02	-0.032	0	-0.022	0.045	0	0.02	0.056	0.019	0.022	-0.024	-0.072	0.021	0	-0.01	0	0.008	-0.018	0.052	0.025
UBR2 (UniProt Q8IWV8)	0.079	-0.08	0.048	-0.03	0.078	0.029	0.037	-0.038	0.192	0.046	0.046	-0.104	-0.004	0.196	-0.026	-0.039	-0.076	0.063	0.114	-0.063
TTC4 (UniProt O95801)	0.051	-0.066	0.032	0.046	0.052	0.059	0.106	0.013	-0.015	0.072	-0.173	-0.316 (active)	0.103	0.054	-0.025	-0.039	0.061	0.052	-0.02	-0.11
TRIP10 (UniProt Q15642)	0.003	-0.026	-0.009	-0.045	0.139	0.08	0.026	-0.012	-0.058	0.015	-0.024	-0.11	0.047	0.034	-0.051	-0.051	0.04	0	-0.036	-0.056
WNK1 isoform 7 (UniProt Q9H4A3)	-0.047	0.426	-0.006	-0.019	-0.03	-0.023	0.004	-0.006	0.03	0.032	-0.021	-0.01	0.04	0.013	-0.012	-0.005	0.005	0.015	-0.001	0.019
VARS2, A0A0G2JL52	-0.003	0.005	-0.025	0.012	0.005	0.03	0.047	-0.018	-0.015	0.052	-0.024	0.001	0.08	0.011	0.006	-0.013	0.007	0.03	-0.016	-0.126
UBAP2L isoform 1 (UniProt Q14157)	-0.057	0.035	-0.016	0.025	0.012	-0.083	0.246 (active)	-0.045	-0.261 (active)	-0.011	-0.026	-0.417	0.046	-0.005	0.059	0.026	-0.004	0.001	0	-0.023
VTI1B (UniProt Q9UEU0)	-0.038	0.006	-0.008	-0.014	0.036	-0.03	0.009	-0.034	-0.04	-0.007	-0.028	-0.066	-0.037	-0.057	0.036	-0.018	-0.009	0.006	0.018	-0.331 (active)
